# Measured values reported in PubChem BioAssay AID1546 (The Scripps Research Institute Molecular Screening Center, 2009).
# This is one part of the list. A number with no mark means an inactive call. No stated cut-off is given here; in the data, active means activation above about 45%; inactive means the rest.
# Molecular target: Neuropeptide Y receptor type 1 (Homo sapiens) (UniProt P25929)
# Assay: human Y1 receptor positive modulation or activation – cell-based, confirmation (AID 1546);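 further: cells challenged with NPY at its EC10 plus isoproterenol stimulus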
# Conditions: cell-based NPY-Y1 potentiator/agonist assay; at 3.6 µM; hits give high values
# Chain of Neuropeptide Y receptor type 1 (Homo sapiens) (P25929 whole entry, looked up): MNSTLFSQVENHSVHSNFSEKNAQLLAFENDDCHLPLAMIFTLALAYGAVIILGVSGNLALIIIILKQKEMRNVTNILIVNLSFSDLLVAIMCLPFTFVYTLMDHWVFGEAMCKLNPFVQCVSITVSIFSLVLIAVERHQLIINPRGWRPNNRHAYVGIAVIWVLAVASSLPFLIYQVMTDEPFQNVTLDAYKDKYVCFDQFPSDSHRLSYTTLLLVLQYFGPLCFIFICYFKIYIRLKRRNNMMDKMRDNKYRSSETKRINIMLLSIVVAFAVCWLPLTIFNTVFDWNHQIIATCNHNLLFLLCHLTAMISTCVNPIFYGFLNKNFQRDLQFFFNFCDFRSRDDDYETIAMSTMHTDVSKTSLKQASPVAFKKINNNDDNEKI
row,Structure (SMILES),activation [%]
1,Cc1nn(Cc2ccccc2Cl)c(Cl)c1C(=O)OC(C(=O)NC(N)=O)C(C)C (configuration not stated),43.3
2,CSC1=NP(=S)(SC)N(C)c2nc3n(c21)CCC3 (configuration not stated),13.8
